{"source": "the supplement of paper PMC10338343", "note": "± gives the standard deviation.", "data": [{"test_system": "MILI (PIWIL2) piRISC loaded with L1MC piRNA (26 nt)", "assay": "pre-steady-state target cleavage rate (min^-1); guide: L1MC piRNA 5'p-UAACUAAAUACUAUGCAAGCUGUAGG; MIWI and MILI are mouse PIWI proteins and EfPiwi is from a freshwater sponge; tags in brackets are library labels; higher = faster piRNA-guided slicing of the target", "settings": "auxiliary factor: 500 nM mouse GTSF1", "in_short": "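The pre-steady-state cleavage rate was obtained by Cleave-'n-Seq with a burst-and-steady-state fit. A transcribed, DNA-blocked target RNA library (0.1 nM) was mixed with 1 nM active affinity-purified piRISC carrying one synthetic guide, with or without 500 nM GTSF1 partner protein, in HEPES–potassium acetate buffer at 33 °C for 0–8 or 0–960 min. Uncleaved targets were sequenced and normalised to depth and to weakly complementary targets, with three trials pooled and k3 capped at 0.0001 min^-1.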", "values": [{"sequence": "UCCUCCUACAGCUUGCAAUGUAUUUAGAAA", "pre-steady-state target cleavage rate": "0.0725 ± 0.016"}, {"sequence": "UCCUGGAUGUGCUUGCAAAGUAUUUAGAAA", "pre-steady-state target cleavage rate": "0.0118 ± 0.0048"}, {"sequence": "UCCUGGAUGUCCUUGCAUAGUAUUUAAUUA", "pre-steady-state target cleavage rate": "0.0833 ± 0.017"}, {"sequence": "UCCUGGAUGUGCUUGCAUAGUAUUUAGAUA", "pre-steady-state target cleavage rate": "0.0576 ± 0.014"}, {"sequence": "UCCUGGAUGUGCUUGCAUUGUAUUUAGAUA", "pre-steady-state target cleavage rate": "0.0503 ± 0.009"}, {"sequence": "UCCUGGAUCACGAUGCAUAGUAUUUAGAAA", "pre-steady-state target cleavage rate": "0.111 ± 0.017"}, {"sequence": "UCCUCCUACAGCUUGGUUAGUAUUUACAAA", "pre-steady-state target cleavage rate": "0.0445 ± 0.012"}, {"sequence": "UCCUGGAUGUCCUUGCAAUGUAUUUAGUAA", "pre-steady-state target cleavage rate": "0.0086 ± 0.0045"}, {"sequence": "UCCUGGAUCAGCUUGCAUAGUAUUAUCUUA", "pre-steady-state target cleavage rate": "0.0326 ± 0.0079"}, {"sequence": "UCCUGGUACAGCUUGCAUAGGAUUUAGUUA", "pre-steady-state target cleavage rate": "0.00737 ± 0.0052"}, {"sequence": "UCCUGGAUGUGCUUGCAUAGUAUUUGUUA", "pre-steady-state target cleavage rate": "0.0295 ± 0.011"}, {"sequence": "UCCUGGAUCACCUUGCAUAGUAUAUAGUUA", "pre-steady-state target cleavage rate": "0.227 ± 0.041"}, {"sequence": "UCCUGGAUGUCCUUGACAUAGUAUUUAGUUA", "pre-steady-state target cleavage rate": "0.0214 ± 0.0096"}, {"sequence": "UCCUGCUACAGCAAGCAUAGUAUUUACAAA", "pre-steady-state target cleavage rate": "0.191 ± 0.055"}, {"sequence": "UCCUGGAUGUGCUUGCAUAGUAAUAAGUUA", "pre-steady-state target cleavage rate": "0.0448 ± 0.016"}, {"sequence": "UCCUGCUACAGCUUGCAAAGUAUUUUCAAA", "pre-steady-state target cleavage rate": "0.0624 ± 0.02"}, {"sequence": "UCCUGGAUGAGCUUGCAUAGAAUUUUGUUA", "pre-steady-state target cleavage rate": "0.0139 ± 0.0063"}, {"sequence": "UCCUGGAUCACGAUGCAUAGUAUUUACAAA", "pre-steady-state target cleavage rate": "0.0606 ± 0.015"}, {"sequence": "UCCUGCUACAGGAAGCAUAGUAUUUACAAA", "pre-steady-state target cleavage rate": "0.0258 ± 0.008"}, {"sequence": "UCCUGGAACAGCUUGCAUAGAAUUAAGUUA", "pre-steady-state target cleavage rate": "0.051 ± 0.014"}, {"sequence": "UCCUGGAUCAGCUUGCUAUGUAUUUAGAAA", "pre-steady-state target cleavage rate": "0.00524 ± 0.0033"}, {"sequence": "UCCUGGAUGUGGUUGCAUAGUAUUUACUUA", "pre-steady-state target cleavage rate": "0.00985 ± 0.0096"}, {"sequence": "UCCUGGUACAGCUUGCAUAGUAUUUAUUA", "pre-steady-state target cleavage rate": "0.042 ± 0.016"}, {"sequence": "UCCUGGAACAGCUUGGAUAGAAUUUAGUUA", "pre-steady-state target cleavage rate": "0.0521 ± 0.013"}, {"sequence": "UCCUGGAUGUGCUUGGAUAGUAUUUAGUAA", "pre-steady-state target cleavage rate": "0.117 ± 0.021"}, {"sequence": "UCCUGCUACAGCUUGCAAAGUAUUUACUUA", "pre-steady-state target cleavage rate": "0.0653 ± 0.0078"}, {"sequence": "UCCUGGAUGUGCUUGCAUAGUAUUAAGUAA", "pre-steady-state target cleavage rate": "0.015 ± 0.0059"}, {"sequence": "UCCUGGAUGAGCUUGGAUAGUAUUUAGAUA", "pre-steady-state target cleavage rate": "0.0187 ± 0.0061"}, {"sequence": "UCCUGGAACAGCUAGCAUAGAAUUUAGUUA", "pre-steady-state target cleavage rate": "0.0486 ± 0.0073"}, {"sequence": "UCCUGGAUGUGCUUGGUUAGUAUUUAGAAA", "pre-steady-state target cleavage rate": "0.00692 ± 0.0045"}, {"sequence": "UCCUGGAACAGCAACCAUAGUAUUUAGAAA", "pre-steady-state target cleavage rate": "0.018 ± 0.0072"}, {"sequence": "UCCUGGUUCAGCUUGCAUAGUAUUUACAAA", "pre-steady-state target cleavage rate": "0.0698 ± 0.021"}, {"sequence": "UCCUGGAUCAGCUUGCAUAGUAUAUUCAAA", "pre-steady-state target cleavage rate": "0.0428 ± 0.01"}, {"sequence": "UCCUGGAUGUCGAUGCAUAGUAUUUACUUA", "pre-steady-state target cleavage rate": "0.0276 ± 0.01"}, {"sequence": "UCCUGGAACAGCUUGCAUAGUAUUUUCUAA", "pre-steady-state target cleavage rate": "0.0162 ± 0.0068"}, {"sequence": "UCCUCCUACAGCUUGCAUACAUUUUAGUUA", "pre-steady-state target cleavage rate": "0.00509 ± 0.0039"}]}]}
